Experimental data as given in the supplement of paper PMC10849652.
About 7,900 targets were measured; listed, in parts, are those with a hit and a random draw of the rest. About 0.6% of all pairs of compound and target were hits. A number with no mark means an inactive call.

compound: CN1CCC(CNc2ccc3ncc(-c4cccc(OC(F)(F)F)c4)n3n2)CC1; assay: log2 fold change, soluble protein after heating vs DMSO (PISA); higher = thermal stabilisation; K562 cells, 10 uM, 30 min; active = over 0.2 and 3.5 SD of the protein, either way, in both replicates (recomputed)
Procedure, shortened: (§1)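 K562 cells at 2×10^6 cells/mL were given 10 μM compound for 30 min. Aliquots then went through 3 min of heating across 48°C-58°C, were pooled, and were extracted in PBS with 0.5% NP-40 at 4°C, and the supernatant after 21,000xg for 90 min was quantified by TMTpro 16plex LC-MS/MS with channel sums equalised. Thermal stability relative to control samples, from duplicates, is given as log2 fold change.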

UniProt O95232, sequence (O95232 whole entry, looked up): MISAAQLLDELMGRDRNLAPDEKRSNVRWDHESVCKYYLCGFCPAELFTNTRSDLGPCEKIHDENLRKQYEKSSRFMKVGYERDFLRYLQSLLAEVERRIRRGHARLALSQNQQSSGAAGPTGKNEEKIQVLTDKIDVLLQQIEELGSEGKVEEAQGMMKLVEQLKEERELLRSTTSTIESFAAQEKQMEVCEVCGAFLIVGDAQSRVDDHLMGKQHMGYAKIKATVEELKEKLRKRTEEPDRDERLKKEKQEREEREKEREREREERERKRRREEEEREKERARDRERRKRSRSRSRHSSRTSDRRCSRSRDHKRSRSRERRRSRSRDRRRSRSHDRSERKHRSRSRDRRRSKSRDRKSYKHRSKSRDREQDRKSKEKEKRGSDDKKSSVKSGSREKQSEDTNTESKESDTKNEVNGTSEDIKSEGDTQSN
UniProt Q9H1H9, sequence (Q9H1H9 whole entry, looked up): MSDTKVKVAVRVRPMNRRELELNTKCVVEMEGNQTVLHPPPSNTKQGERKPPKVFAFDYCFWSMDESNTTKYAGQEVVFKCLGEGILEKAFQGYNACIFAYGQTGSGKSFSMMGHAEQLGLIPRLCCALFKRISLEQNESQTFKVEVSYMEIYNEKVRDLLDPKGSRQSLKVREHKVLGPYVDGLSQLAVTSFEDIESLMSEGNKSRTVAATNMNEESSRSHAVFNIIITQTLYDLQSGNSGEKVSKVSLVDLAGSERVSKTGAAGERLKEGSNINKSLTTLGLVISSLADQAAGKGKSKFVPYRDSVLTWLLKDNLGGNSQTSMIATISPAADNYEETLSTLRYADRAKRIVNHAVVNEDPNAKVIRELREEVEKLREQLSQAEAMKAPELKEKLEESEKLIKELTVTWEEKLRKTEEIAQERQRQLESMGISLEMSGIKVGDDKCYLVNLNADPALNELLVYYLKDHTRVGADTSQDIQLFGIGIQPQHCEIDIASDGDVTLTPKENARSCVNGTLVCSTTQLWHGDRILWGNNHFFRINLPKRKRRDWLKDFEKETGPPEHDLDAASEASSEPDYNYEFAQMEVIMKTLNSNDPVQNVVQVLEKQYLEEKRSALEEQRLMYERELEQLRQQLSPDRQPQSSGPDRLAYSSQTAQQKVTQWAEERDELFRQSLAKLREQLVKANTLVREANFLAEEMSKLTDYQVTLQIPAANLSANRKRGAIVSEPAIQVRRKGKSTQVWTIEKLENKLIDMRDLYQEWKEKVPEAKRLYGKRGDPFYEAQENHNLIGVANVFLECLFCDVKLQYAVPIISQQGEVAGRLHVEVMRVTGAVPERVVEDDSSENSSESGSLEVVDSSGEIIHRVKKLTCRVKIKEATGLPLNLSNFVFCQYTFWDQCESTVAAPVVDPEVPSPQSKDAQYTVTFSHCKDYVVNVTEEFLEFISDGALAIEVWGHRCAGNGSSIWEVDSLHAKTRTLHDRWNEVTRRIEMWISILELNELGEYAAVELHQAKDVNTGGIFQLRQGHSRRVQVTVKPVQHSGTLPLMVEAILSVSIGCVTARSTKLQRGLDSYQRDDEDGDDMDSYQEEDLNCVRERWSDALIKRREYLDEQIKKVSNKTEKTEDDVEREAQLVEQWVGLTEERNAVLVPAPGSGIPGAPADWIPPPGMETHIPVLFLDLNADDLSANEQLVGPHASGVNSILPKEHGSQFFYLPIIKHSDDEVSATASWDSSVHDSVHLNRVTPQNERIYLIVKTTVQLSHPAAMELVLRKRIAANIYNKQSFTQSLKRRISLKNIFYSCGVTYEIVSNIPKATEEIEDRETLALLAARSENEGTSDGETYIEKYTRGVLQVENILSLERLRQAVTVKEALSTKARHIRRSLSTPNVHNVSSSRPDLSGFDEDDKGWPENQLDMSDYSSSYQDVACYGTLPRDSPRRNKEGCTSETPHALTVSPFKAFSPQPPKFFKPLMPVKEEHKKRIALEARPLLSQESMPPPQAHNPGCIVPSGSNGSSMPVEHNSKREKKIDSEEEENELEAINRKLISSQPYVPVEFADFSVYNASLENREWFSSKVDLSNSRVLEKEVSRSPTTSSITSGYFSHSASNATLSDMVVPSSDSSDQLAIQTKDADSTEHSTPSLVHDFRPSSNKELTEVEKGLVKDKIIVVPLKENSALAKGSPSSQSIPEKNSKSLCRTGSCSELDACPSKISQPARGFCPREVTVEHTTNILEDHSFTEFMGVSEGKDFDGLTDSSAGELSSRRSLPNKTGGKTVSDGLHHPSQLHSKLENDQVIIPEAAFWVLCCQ
UniProt P32019, sequence (P32019 whole entry, looked up): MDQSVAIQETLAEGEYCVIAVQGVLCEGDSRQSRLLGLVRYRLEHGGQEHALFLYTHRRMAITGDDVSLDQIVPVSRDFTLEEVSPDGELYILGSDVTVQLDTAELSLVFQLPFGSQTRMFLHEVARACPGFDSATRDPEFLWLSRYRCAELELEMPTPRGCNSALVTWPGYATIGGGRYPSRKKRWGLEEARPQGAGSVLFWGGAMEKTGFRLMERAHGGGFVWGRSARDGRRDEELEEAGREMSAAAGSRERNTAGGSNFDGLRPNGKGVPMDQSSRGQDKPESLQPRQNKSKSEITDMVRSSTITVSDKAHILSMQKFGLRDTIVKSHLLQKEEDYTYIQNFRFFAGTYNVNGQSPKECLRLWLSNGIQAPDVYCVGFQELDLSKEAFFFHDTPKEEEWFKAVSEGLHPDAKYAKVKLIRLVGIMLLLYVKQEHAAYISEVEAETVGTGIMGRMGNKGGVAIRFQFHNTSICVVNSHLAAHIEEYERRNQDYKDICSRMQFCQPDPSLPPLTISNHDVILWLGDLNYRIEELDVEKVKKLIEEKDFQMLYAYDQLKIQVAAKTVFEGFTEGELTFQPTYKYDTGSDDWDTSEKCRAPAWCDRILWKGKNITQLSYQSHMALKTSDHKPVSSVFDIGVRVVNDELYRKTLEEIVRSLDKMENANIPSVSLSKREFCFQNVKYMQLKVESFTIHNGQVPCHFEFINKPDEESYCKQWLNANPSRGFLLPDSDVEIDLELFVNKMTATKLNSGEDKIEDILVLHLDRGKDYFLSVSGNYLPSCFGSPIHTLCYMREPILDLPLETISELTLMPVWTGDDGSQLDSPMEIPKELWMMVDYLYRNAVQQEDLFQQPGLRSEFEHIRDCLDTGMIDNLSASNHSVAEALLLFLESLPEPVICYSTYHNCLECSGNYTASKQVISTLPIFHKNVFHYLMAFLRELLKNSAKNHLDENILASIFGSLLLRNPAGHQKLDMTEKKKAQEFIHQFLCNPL
UniProt Q8IYU8, sequence (Q8IYU8 whole entry, looked up): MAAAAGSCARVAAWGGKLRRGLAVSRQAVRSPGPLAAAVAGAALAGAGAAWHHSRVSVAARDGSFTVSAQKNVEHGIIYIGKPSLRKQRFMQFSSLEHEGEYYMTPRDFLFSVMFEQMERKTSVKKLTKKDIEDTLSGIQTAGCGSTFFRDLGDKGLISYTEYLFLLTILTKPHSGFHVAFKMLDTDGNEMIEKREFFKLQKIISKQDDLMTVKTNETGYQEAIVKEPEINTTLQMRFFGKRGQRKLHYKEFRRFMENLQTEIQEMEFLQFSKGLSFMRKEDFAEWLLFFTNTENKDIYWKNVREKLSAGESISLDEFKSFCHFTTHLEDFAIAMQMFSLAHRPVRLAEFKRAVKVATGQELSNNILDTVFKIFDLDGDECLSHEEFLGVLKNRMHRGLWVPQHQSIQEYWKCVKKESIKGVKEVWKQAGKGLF
UniProt Q9NQG6, sequence (Q9NQG6 whole entry, looked up): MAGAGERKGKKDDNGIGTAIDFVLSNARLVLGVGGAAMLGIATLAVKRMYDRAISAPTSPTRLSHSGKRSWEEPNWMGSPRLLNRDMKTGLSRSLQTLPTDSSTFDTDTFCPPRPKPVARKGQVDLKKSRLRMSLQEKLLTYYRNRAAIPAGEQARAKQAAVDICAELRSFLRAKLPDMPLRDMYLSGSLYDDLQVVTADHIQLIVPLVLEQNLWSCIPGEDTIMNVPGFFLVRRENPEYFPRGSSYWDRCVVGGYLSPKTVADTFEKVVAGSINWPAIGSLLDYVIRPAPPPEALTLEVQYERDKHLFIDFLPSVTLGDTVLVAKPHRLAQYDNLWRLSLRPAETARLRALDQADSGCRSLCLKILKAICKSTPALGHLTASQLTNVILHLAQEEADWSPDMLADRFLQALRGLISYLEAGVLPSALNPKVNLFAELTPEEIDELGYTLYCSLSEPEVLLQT
UniProt Q8IWA4, sequence (Q8IWA4 whole entry, looked up): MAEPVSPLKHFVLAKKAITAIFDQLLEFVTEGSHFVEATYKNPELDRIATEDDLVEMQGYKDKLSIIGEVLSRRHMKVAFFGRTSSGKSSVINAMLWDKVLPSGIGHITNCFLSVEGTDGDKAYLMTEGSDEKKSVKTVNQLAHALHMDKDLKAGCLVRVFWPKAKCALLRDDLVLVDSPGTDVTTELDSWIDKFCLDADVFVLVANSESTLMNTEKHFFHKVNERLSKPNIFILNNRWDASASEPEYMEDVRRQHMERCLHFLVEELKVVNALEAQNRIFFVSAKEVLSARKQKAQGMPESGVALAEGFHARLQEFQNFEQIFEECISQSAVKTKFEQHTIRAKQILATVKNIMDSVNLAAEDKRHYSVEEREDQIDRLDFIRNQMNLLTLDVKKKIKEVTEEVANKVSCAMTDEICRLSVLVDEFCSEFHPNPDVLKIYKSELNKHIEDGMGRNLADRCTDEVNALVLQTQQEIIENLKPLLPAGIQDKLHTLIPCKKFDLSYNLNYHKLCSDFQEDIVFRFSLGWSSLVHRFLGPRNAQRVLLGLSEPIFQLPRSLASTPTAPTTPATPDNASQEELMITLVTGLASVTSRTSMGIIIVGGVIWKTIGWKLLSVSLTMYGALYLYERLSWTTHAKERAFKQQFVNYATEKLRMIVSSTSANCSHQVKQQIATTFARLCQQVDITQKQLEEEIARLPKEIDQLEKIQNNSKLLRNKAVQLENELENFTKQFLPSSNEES

Q: Which log2 fold change does the source give for IWS1 (UniProt Q96ST2) here?
A: The log2 fold change was -0.054.

Q: For LUC7L2 (UniProt Q9Y383), which log2 fold change is on record?
A: The log2 fold change was -0.073.

Q: How did the log2 fold change turn out when MARK3 (UniProt P27448) was run?
A: Its log2 fold change is -0.549 (active).

Q: Which log2 fold change does the source give for MIEF1 (UniProt L0R8F8) here?
A: Its log2 fold change is -0.021.

Q: Which log2 fold change does the source give for KIF11 (UniProt P52732) here?
A: The log2 fold change was 0.022.

Q: Which log2 fold change does the source give for LPIN3 isoform 2 (UniProt Q9BQK8) here?
A: The log2 fold change was -0.27 (active).

Q: INPP5B (UniProt P32019) was tested. Which log2 fold change did it give?
A: Its log2 fold change is 0.003.

Q: Which log2 fold change does the source give for LNPEP (UniProt Q9UIQ6) here?
A: The log2 fold change was 0.024.

Q: KDM1A isoform 2 (UniProt O60341) was tested. Which log2 fold change did it give?
A: The log2 fold change was -0.091.

Q: How did the log2 fold change turn out when IPO13 (UniProt O94829) was run?
A: The log2 fold change was -0.333 (active).

Q: For MIEF1 (UniProt Q9NQG6), which log2 fold change is on record?
A: The log2 fold change was -0.546 (active).

Q: Which log2 fold change does the source give for KDELR2 (UniProt P33947) here?
A: Its log2 fold change is 0.255.

Q: Which log2 fold change does the source give for KTN1 (UniProt Q86UP2) here?
A: Its log2 fold change is -0.006.

Q: With KHDRBS1 (UniProt Q07666) as the target, how does the log2 fold change read?
A: The log2 fold change was 0.116.

Q: For KSR1 (UniProt Q8IVT5), which log2 fold change is on record?
A: Its log2 fold change is -0.878 (active).

Q: How did the log2 fold change turn out when LUC7L3 (UniProt O95232) was run?
A: The log2 fold change was -0.074.

Q: How did the log2 fold change turn out when LAMP2 (UniProt P13473) was run?
A: Its log2 fold change is -0.032.

Q: With MED1 (UniProt Q15648) as the target, how does the log2 fold change read?
A: The log2 fold change was -0.025.

Q: For MICU2 (UniProt Q8IYU8), which log2 fold change is on record?
A: The log2 fold change was -0.309 (active).

Q: ILK (UniProt Q13418) was tested. Which log2 fold change did it give?
A: The log2 fold change was -0.191.

Q: KIF13A (UniProt Q9H1H9) was tested. Which log2 fold change did it give?
A: Its log2 fold change is 0.039.

Q: For KIF3A (UniProt Q9Y496), which log2 fold change is on record?
A: The log2 fold change was -0.162.

Q: For KDM5D isoform 3 (UniProt Q9BY66), which log2 fold change is on record?
A: Its log2 fold change is -0.059.

Q: How did the log2 fold change turn out when KIAA1324L (UniProt A8MWY0) was run?
A: The log2 fold change was -0.14.

Q: Which log2 fold change does the source give for MIER1 isoform 12 (UniProt Q8N108) here?
A: The log2 fold change was -0.107.

Q: With MIA2 (UniProt Q96PC5) as the target, how does the log2 fold change read?
A: The log2 fold change was 0.053.

Q: Which log2 fold change does the source give for LIMA1 isoform 4 (UniProt Q9UHB6) here?
A: Its log2 fold change is 0.086.

Q: For METTL18 (UniProt O95568), which log2 fold change is on record?
A: The log2 fold change was 0.015.

Q: Which log2 fold change does the source give for KIF21A isoform 4 (UniProt Q7Z4S6) here?
A: The log2 fold change was 0.076.

Q: With LUC7L (UniProt Q9NQ29) as the target, how does the log2 fold change read?
A: The log2 fold change was 0.052.

Q: How did the log2 fold change turn out when KEL (UniProt P23276) was run?
A: Its log2 fold change is 0.088.

Q: How did the log2 fold change turn out when LEO1 (UniProt Q8WVC0) was run?
A: The log2 fold change was -0.048.

Q: How did the log2 fold change turn out when LARP4 isoform 4 (UniProt Q71RC2) was run?
A: The log2 fold change was -0.252.

Q: With MFF (UniProt Q9GZY8) as the target, how does the log2 fold change read?
A: Its log2 fold change is -0.386 (active).

Q: How did the log2 fold change turn out when MFN1 (UniProt Q8IWA4) was run?
A: Its log2 fold change is -0.295 (active).

Q: For MCL1 (UniProt Q07820), which log2 fold change is on record?
A: Its log2 fold change is -0.209.

Q: LYN (UniProt P07948) was tested. Which log2 fold change did it give?
A: Its log2 fold change is -0.03.

Q: How did the log2 fold change turn out when ILVBL (UniProt A1L0T0) was run?
A: The log2 fold change was 0.019.

Q: Which log2 fold change does the source give for KCTD2 (UniProt Q14681) here?
A: The log2 fold change was -0.623.

compound: CN1CCN(CCOc2cc(OC3CCOCC3)c3c(Nc4c(Cl)ccc5c4OCO5)ncnc3c2)CC1 [saracatinib]; assay: as above
Procedure, shortened: as §1

Q: How did the log2 fold change turn out when IWS1 (UniProt Q96ST2) was run?
A: The log2 fold change was -0.042.

Q: With LUC7L2 (UniProt Q9Y383) as the target, how does the log2 fold change read?
A: Its log2 fold change is 0.022.

Q: With MARK3 (UniProt P27448) as the target, how does the log2 fold change read?
A: The log2 fold change was 0.024.

Q: With MIEF1 (UniProt L0R8F8) as the target, how does the log2 fold change read?
A: Its log2 fold change is -0.068.

Q: With KIF11 (UniProt P52732) as the target, how does the log2 fold change read?
A: Its log2 fold change is -0.059.

Q: Which log2 fold change does the source give for LPIN3 isoform 2 (UniProt Q9BQK8) here?
A: Its log2 fold change is -0.101.

Q: For INPP5B (UniProt P32019), which log2 fold change is on record?
A: Its log2 fold change is 0.024.

Q: With LNPEP (UniProt Q9UIQ6) as the target, how does the log2 fold change read?
A: Its log2 fold change is 0.048.

Q: Which log2 fold change does the source give for KDM1A isoform 2 (UniProt O60341) here?
A: Its log2 fold change is -0.061.

Q: With IPO13 (UniProt O94829) as the target, how does the log2 fold change read?
A: Its log2 fold change is 0.111.

Q: For MIEF1 (UniProt Q9NQG6), which log2 fold change is on record?
A: Its log2 fold change is -0.016.

Q: How did the log2 fold change turn out when KDELR2 (UniProt P33947) was run?
A: Its log2 fold change is 0.094.

Q: For KTN1 (UniProt Q86UP2), which log2 fold change is on record?
A: Its log2 fold change is 0.001.

Q: KHDRBS1 (UniProt Q07666) was tested. Which log2 fold change did it give?
A: Its log2 fold change is 0.025.

Q: With KSR1 (UniProt Q8IVT5) as the target, how does the log2 fold change read?
A: The log2 fold change was -0.229.

Q: For LUC7L3 (UniProt O95232), which log2 fold change is on record?
A: Its log2 fold change is -0.003.

Q: With LAMP2 (UniProt P13473) as the target, how does the log2 fold change read?
A: Its log2 fold change is 0.078.

Q: Which log2 fold change does the source give for MED1 (UniProt Q15648) here?
A: Its log2 fold change is 0.001.

Q: With MICU2 (UniProt Q8IYU8) as the target, how does the log2 fold change read?
A: The log2 fold change was 0.

Q: Which log2 fold change does the source give for ILK (UniProt Q13418) here?
A: The log2 fold change was -0.119.

Q: KIF13A (UniProt Q9H1H9) was tested. Which log2 fold change did it give?
A: The log2 fold change was 0.063.

Q: For KIF3A (UniProt Q9Y496), which log2 fold change is on record?
A: The log2 fold change was -0.102.

Q: How did the log2 fold change turn out when KDM5D isoform 3 (UniProt Q9BY66) was run?
A: Its log2 fold change is -0.063.

Q: With KIAA1324L (UniProt A8MWY0) as the target, how does the log2 fold change read?
A: The log2 fold change was 0.018.

Q: Which log2 fold change does the source give for MIER1 isoform 12 (UniProt Q8N108) here?
A: The log2 fold change was 0.026.

Q: For MIA2 (UniProt Q96PC5), which log2 fold change is on record?
A: The log2 fold change was 0.003.

Q: How did the log2 fold change turn out when LIMA1 isoform 4 (UniProt Q9UHB6) was run?
A: The log2 fold change was 0.046.

Q: With METTL18 (UniProt O95568) as the target, how does the log2 fold change read?
A: The log2 fold change was 0.024.

Q: Which log2 fold change does the source give for KIF21A isoform 4 (UniProt Q7Z4S6) here?
A: The log2 fold change was 0.001.

Q: LUC7L (UniProt Q9NQ29) was tested. Which log2 fold change did it give?
A: Its log2 fold change is -0.005.

Q: Which log2 fold change does the source give for KEL (UniProt P23276) here?
A: Its log2 fold change is 0.09.

Q: How did the log2 fold change turn out when LEO1 (UniProt Q8WVC0) was run?
A: Its log2 fold change is -0.047.

Q: With LARP4 isoform 4 (UniProt Q71RC2) as the target, how does the log2 fold change read?
A: The log2 fold change was -0.066.

Q: How did the log2 fold change turn out when MFF (UniProt Q9GZY8) was run?
A: The log2 fold change was 0.003.

Q: For MFN1 (UniProt Q8IWA4), which log2 fold change is on record?
A: Its log2 fold change is -0.029.

Q: With MCL1 (UniProt Q07820) as the target, how does the log2 fold change read?
A: The log2 fold change was 0.011.

Q: How did the log2 fold change turn out when LYN (UniProt P07948) was run?
A: Its log2 fold change is -0.198.

Q: For ILVBL (UniProt A1L0T0), which log2 fold change is on record?
A: The log2 fold change was -0.022.

Q: How did the log2 fold change turn out when KCTD2 (UniProt Q14681) was run?
A: The log2 fold change was -0.276.
